# According to PubChem BioAssay (NCATS):
# Results filed as inconclusive are left out. Where a call stands in place of a potency, no number is given. A number with no mark means an inactive call. Activity calls are given as the source filed them. Calls follow the shape of the dose curve; as a rule, active = well fitted curve in the direction sought with a large enough effect; inconclusive = small, poorly fitted or top-dose-only effect, or another doubt; inactive = no such curve, though single readings can be large; an effect the other way counts as inactive or inconclusive. Where a SMILES comes first, the peptide text is derived from it. [ ]: non-standard residue; d: D form. 2Abz = Nc1ccccc1C(=O)O
# Key:
# [1] = P-glycoprotein substrates identified in KB-3-1 adenocarcinoma cell line, qHTS therapeutic library screen (AID 1346986); also: nearly all actives have a fitted effect of over 60% in size
# Method in brief: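 Viability by CellTiter-Glo after 72 h compound exposure at 37 degree C, 5% CO2. Cytotoxic call: curve class -1.1 to -2.4, maximum response >50%, AC50 < 10 uM, compared across KB-3-1 and P-gp-overexpressing KB-8-5-11.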
# [2] = P-glycoprotein substrates identified in KB-8-5-11 adenocarcinoma cell line, qHTS therapeutic library screen (AID 1346987); also: nearly all actives have a fitted effect of over 65% in size; as to activity change, negative = cytotoxicity: series mostly up to about 44 µM
# Method in brief: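 In this qHTS, P-gp-rich KB-8-5-11 cells received library compounds across a concentration range. Viability was quantified by luminescence after 72 h at 37 degree C.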
structure (smiles),measurement,setting,value
C=C/C=C/[C@@H]1OC[C@H](/C=C/C=C/C)[C@H]1O,Potency,[1],inactive
same,Potency,[2],inactive
CC(=O)O[C@@H]1[C@H](O[C@@H]2O[C@H](CO)[C@@H](O)[C@H](O)[C@H]2O)[C@@H](O[C@@H]2O[C@@H](C)[C@H](O)[C@@H](O[C@@H]3O[C@H](CO)[C@@H](O)[C@H](O)[C@H]3O)[C@H]2O)[C@H](OC(=O)C23CCC4(C)C(=CCC5C6(C)CC(O)C(O[C@@H]7O[C@H](C(=O)O)[C@@H](O)[C@H](O)[C@H]7O)C(C)(C(=O)O)C6CCC54C)C2CC(C)(C)CC3O)O[C@@H]1C (stereo partly specified),outcome,[1],inactive [at 9.29 µM]
same,outcome,[2],inactive [at 9.29 µM]
C=C1CC2[C@]3(C)C(=C(O)C(=O)[C@@]2(C)[C@]2(C(=O)OC)C(=O)C(C)OC(=O)[C@@]12C)C(C)(C)C(=O)CC3O (stereo partly specified),Potency,[1],inactive
same,Potency,[2],inactive
C=CCc1ccc(O[C@@H]2O[C@H](CO)[C@@H](O)[C@H](O)[C@H]2O)c(OC)c1,Potency,[1],inactive
same,Potency,[2],inactive
COc1cc(C2Oc3c(O)cc(CCCO)cc3C2CO)ccc1O[C@H]1O[C@H](C)[C@@H](O)[C@H](O)[C@@H]1O (stereo partly specified),Potency,[1],inactive
same,Potency,[2],inactive
N[C@H]1C[C@H]1c1ccc(-c2cccc(O)c2)cc1,Potency,[1],inactive
same,Potency,[2],inactive
O=C(O)c1ccc(CCCc2ccc(OCCc3ccc(F)cc3)cc2)o1,Potency,[1],inactive
same,Potency,[2],inactive
CC1(C)CCC(C)(C)c2cc([C@@H](O)C(=O)Nc3ccc(C(=O)O)cc3F)ccc21,Potency,[1],inactive
same,Potency,[2],inactive
O=C(/C=C/c1ccc(O)cc1)OCC1=CC2OC(=O)C3=CO[C@@H](O[C@@H]4O[C@H](CO)[C@@H](O)[C@H](O)[C@H]4O)[C@H]1[C@@H]32 (stereo partly specified),Potency,[1],inactive
same,Potency,[2],inactive
CC1CCC23COC(=O)C2=CC(O)CC3C1(C)CCC1=CC(=O)OC1O (stereo unspecified),Potency,[1],inactive
same,Potency,[2],inactive
CNC(=O)[C@H]1O[C@@H](n2cnc3c(NCc4ccc(N)c(I)c4)ncnc32)[C@H](O)[C@@H]1O,outcome,[1],inactive [at 9.29 µM]
same,outcome,[2],inactive [at 9.29 µM]
CC1(C)CC[C@]2(C(=O)O)CC[C@]3(C)C(=CCC4[C@@]5(C)C[C@H](O)[C@H](O[C@@H]6OC[C@H](O)[C@H](O)[C@H]6O)[C@@](C)(CO)C5CC[C@]43C)[C@@H]2C1 (stereo partly specified),Potency,[1],inactive
same,Potency,[2],inactive
Nc1ncnc2c1ncn2[C@H]1CCCO1,Potency,[1],inactive
same,Potency,[2],inactive
COc1cc(-c2cccc(O)c2)cc2c1OCO2,Potency,[1],inactive
same,Potency,[2],inactive
CO[C@@H]1CC[C@H](OC[C@]2(COC(=O)c3ccc(C)[nH]3)[C@H](OC(C)=O)CC[C@@]3(C)[C@@H]4CC=C(C)[C@@H](C5=C(O)C(=O)OC5O)[C@]4(C)CC[C@@H]32)O[C@H]1C (stereo partly specified),Potency,[1],inactive
same,Potency,[2],inactive
CC1=CC(=O)CC(C)(C)C1CCC(C)OC1OC(COC(=O)c2cc(O)c(O)c(O)c2)C(O)C(O)C1O (stereo unspecified),Potency,[1],inactive
same,Potency,[2],inactive
O=C(/C=C/c1c(C(=O)O)[nH]c2cc(Cl)cc(Cl)c12)Nc1ccccc1,Potency,[1],inactive
same,Potency,[2],inactive
Cc1ccc2c(c1)C=Cc1cc(C)ccc1C2c1cn(Cc2ccc(C(=O)Nc3nn[nH]n3)o2)c(=O)[nH]c1=S,Potency,[1],inactive
same,Potency,[2],inactive
CC1CCC2C(C)(C)C(O)CCC2(C)C12Cc1c(O)cc3c(c1O2)C(N)=NC3 (stereo unspecified),Potency,[1],inactive
same,Potency,[2],inactive
CC(=O)OC1C=C(C(=O)O)C2(CO)CCC(C)C(C)(CCc3ccoc3)C2C1 (stereo unspecified),Potency,[1],inactive
same,Potency,[2],inactive
CCOc1nc2cccc(C(=O)O)c2n1Cc1ccc(-c2ccccc2-c2noc(=O)[nH]2)cc1,Potency,[1],inactive
same,Potency,[2],inactive
CCCn1cnc2c(NCc3ccccc3)nc(N[C@H](CC)CO)nc21,Potency,[1],inactive
same,Potency,[2],inactive
CCC(C)C(=O)O[C@@H]1[C@@H](O)[C@@H](O[C@H]2O[C@H](CO)[C@@H](O)[C@H](O)[C@H]2O)O[C@H](CO)[C@H]1O (stereo partly specified),Potency,[1],inactive
same,Potency,[2],inactive
COC(=O)C1(Cc2ccc(O)cc2)OC(=O)C(OC)=C1c1ccc(O)cc1 (stereo unspecified),Potency,[1],inactive
same,Potency,[2],inactive
CC1=C2C3OC(=O)C(C)C3(O)CCC2(C)CCC1=O (stereo unspecified),Potency,[1],inactive
same,Potency,[2],inactive
CCC(C)C1NC(=O)C2CCCN2C(=O)C(C(C)C)NC(=O)c2ccccc2NC(=O)C(Cc2ccc(O)cc2)NC(=O)C(C)NC(=O)C(C(C)O)NC1=O (stereo unspecified) (cyclo([2Abz]VPITAY); configuration not given here),Potency,[1],inactive
same,Potency,[2],inactive
C[C@H]1CN(C[C@H](Cc2ccccc2)C(=O)NCC(=O)O)CC[C@@]1(C)c1cccc(O)c1,Potency,[1],inactive
same,Potency,[2],inactive
CC(=O)O[C@@H]1[C@H](O[C@@H]2OC[C@](O)(CO)[C@H]2O)[C@@H](O[C@@H]2O[C@@H](C)[C@H](O)[C@@H](O)[C@H]2O)[C@H](OC(=O)[C@]23CCC(C)(C)C[C@H]2C2=CCC4[C@@]5(C)C[C@H](O)[C@H](O[C@@H]6O[C@H](C(=O)O)[C@@H](O)[C@H](O)[C@H]6O)[C@@](C)(C(=O)O)C5CC[C@@]4(C)[C@]2(C)CC3)O[C@@H]1C (stereo partly specified),outcome,[1],inactive [at 9.29 µM]
same,"activity change, negative = cytotoxicity",[2],1.88% [at 9.29 µM]
